# Read-outs that look alike come from different tables or passages of the source.
# Experiments:
# Design in all cases: species or system human, MV4-11 + K-562 + COLO205 + SK-N-BE2 + OVCAR-8
# [1] = system: ACVR1B; conditions: read-out: apparent Kd, compound concentrations: 100 nM and 1000 nM (sheet 'Samples'), n = 1
# [2] = system: ACVR2B; conditions: read-out: apparent Kd; compound concentrations: 100 nM and 1000 nM (sheet 'Samples'), CATDS: 8.2353092384730597E-2; n = 1
# [3] = system: ADCK3; conditions: read-out: apparent Kd; compound concentrations: 100 nM and 1000 nM (sheet 'Samples'), CATDS: 4.7719442951788302E-2; n = 1
# [4] = system: BCR; conditions: read-out: apparent Kd; compound concentrations: 100 nM and 1000 nM (sheet 'Samples'), CATDS: 9.2768545935790703E-2; n = 1
# [5] = system: CSNK1G1; conditions: read-out: apparent Kd; compound concentrations: 100 nM and 1000 nM (sheet 'Samples'), CATDS: 3.1181891791675201E-2; n = 1
# [6] = system: DCTPP1; conditions: read-out: apparent Kd; compound concentrations: 100 nM and 1000 nM (sheet 'Samples'), CATDS: 3.3773682420650999E-2; n = 1
# [7] = system: DDR1; conditions: read-out: apparent Kd; compound concentrations: 100 nM and 1000 nM (sheet 'Samples'), CATDS: 4.4560789756538197E-2; n = 1
# [8] = system: FLT4; conditions: read-out: apparent Kd; compound concentrations: 100 nM and 1000 nM (sheet 'Samples'), CATDS: 0.117719858007404; n = 1
# [9] = system: GAK; conditions: read-out: apparent Kd; compound concentrations: 100 nM and 1000 nM (sheet 'Samples'), CATDS: 0.134261211287381; n = 1
# [10] = system: MAPK14; conditions: read-out: apparent Kd, compound concentrations: 100 nM and 1000 nM (sheet 'Samples'), n = 1
# [11] = system: MAPKAPK2; conditions: read-out: apparent Kd, compound concentrations: 100 nM and 1000 nM (sheet 'Samples'), n = 1
# [12] = system: PDGFRB; conditions: read-out: apparent Kd; compound concentrations: 100 nM and 1000 nM (sheet 'Samples'), CATDS: 3.2777041424413303E-2; n = 1
# [13] = system: PIK3CD; conditions: read-out: apparent Kd; compound concentrations: 100 nM and 1000 nM (sheet 'Samples'), CATDS: 7.8466162037350698E-2; n = 1
# [14] = system: PIM2; conditions: read-out: apparent Kd; compound concentrations: 100 nM and 1000 nM (sheet 'Samples'), CATDS: 3.2827495568097498E-2; n = 1
# [15] = system: PRKAG1; conditions: read-out: apparent Kd; compound concentrations: 100 nM and 1000 nM (sheet 'Samples'), CATDS: 0.117727250561146; n = 1
# [16] = system: RET; conditions: read-out: apparent Kd; compound concentrations: 100 nM and 1000 nM (sheet 'Samples'), CATDS: 0.121628255608471; n = 1
# [17] = system: RIPK2; conditions: read-out: apparent Kd, compound concentrations: 100 nM and 1000 nM (sheet 'Samples'), n = 1
# [18] = system: RIPK3; conditions: read-out: apparent Kd; compound concentrations: 100 nM and 1000 nM (sheet 'Samples'), CATDS: 3.5551158882109302E-2; n = 1
# [19] = system: SLK; conditions: read-out: apparent Kd; compound concentrations: 100 nM and 1000 nM (sheet 'Samples'), CATDS: 3.3864807637991101E-2; n = 1
# [20] = system: STK10; conditions: read-out: apparent Kd; compound concentrations: 100 nM and 1000 nM (sheet 'Samples'), CATDS: 3.2932221087981599E-2; n = 1
# [21] = system: TGFBR1; conditions: read-out: apparent Kd, compound concentrations: 100 nM and 1000 nM (sheet 'Samples'), n = 1
# [22] = system: CSNK1D; conditions: read-out: apparent Kd, compound concentrations: 100 nM and 1000 nM (sheet 'Samples'), n = 1
# [23] = system: NQO1; conditions: read-out: apparent Kd; compound concentrations: 100 nM and 1000 nM (sheet 'Samples'), CATDS: 9.3669265888158104E-2; n = 1
# [24] = system: PRKD2; conditions: read-out: apparent Kd; compound concentrations: 100 nM and 1000 nM (sheet 'Samples'), CATDS: 9.0452620049035204E-2; n = 1
# [25] = system: PRKD3; conditions: read-out: apparent Kd; compound concentrations: 100 nM and 1000 nM (sheet 'Samples'), CATDS: 9.3266966311560201E-2; n = 1
# [26] = system: TGFBR2; conditions: read-out: apparent Kd; compound concentrations: 100 nM and 1000 nM (sheet 'Samples'), CATDS: 0.106428788110752; n = 1
# [27] = system: AGPS; conditions: read-out: apparent Kd; compound concentrations: 100 nM and 1000 nM (sheet 'Samples'), CATDS: 9.4477869255485902E-2; n = 1
# [28] = system: CSNK1E; conditions: read-out: apparent Kd; compound concentrations: 100 nM and 1000 nM (sheet 'Samples'), CATDS: 9.3377022470402096E-2; n = 1
# [29] = system: ILK; conditions: read-out: apparent Kd; compound concentrations: 100 nM and 1000 nM (sheet 'Samples'), CATDS: 9.8525851125826097E-2; n = 1
# [30] = system: MDN1; conditions: read-out: apparent Kd; compound concentrations: 100 nM and 1000 nM (sheet 'Samples'), CATDS: 9.4286494514119495E-2; n = 1
# [31] = system: TESK2; conditions: read-out: apparent Kd; compound concentrations: 100 nM and 1000 nM (sheet 'Samples'), CATDS: 9.9817052034954598E-2; n = 1
smiles,measurement,setting,value
Cl.c1ccc(-c2ccc3c(Nc4ccc5[nH]ccc5c4)ccnc3c2)nc1 [GW440138A],potency estimated from few doses,[1]; CATDS: 4.6786491220556801E-2,0.481 µM
same,potency estimated from few doses,[2],0.119 µM
same,potency estimated from few doses,[3],0.453 µM
same,potency estimated from few doses,[4],0.0942 µM
same,potency estimated from few doses,[5],2.21 µM
same,potency estimated from few doses,[6],1.52 µM
same,potency estimated from few doses,[7],0.558 µM
same,potency estimated from few doses,[8],0.0621 µM
same,potency estimated from few doses,[9],0.0504 µM
same,potency estimated from few doses,[10]; CATDS: 3.4656065329692502E-2,1.36 µM
same,potency estimated from few doses,[11]; CATDS: 3.6359622105698597E-2,1.13 µM
same,potency estimated from few doses,[12],1.74 µM
same,potency estimated from few doses,[13],0.131 µM
same,potency estimated from few doses,[14],1.73 µM
same,potency estimated from few doses,[15],0.0621 µM
same,potency estimated from few doses,[16],0.0589 µM
same,potency estimated from few doses,[17]; CATDS: 9.1819090008616905E-2,0.096 µM
same,potency estimated from few doses,[18],1.23 µM
same,potency estimated from few doses,[19],1.5 µM
same,potency estimated from few doses,[20],1.7 µM
same,potency estimated from few doses,[21]; CATDS: 3.3353996137348303E-2,1.61 µM
Nc1nc(-c2ccccn2)c(-c2ccc3ncccc3n2)s1 [GW693481X],potency estimated from few doses,[1]; CATDS: 0.44423819438106199,0.0189 µM
same,potency estimated from few doses,[22]; CATDS: 0.10134290714946401,1.41 µM
same,potency estimated from few doses,[23],1.85 µM
same,potency estimated from few doses,[24],2.11 µM
same,potency estimated from few doses,[25],1.88 µM
same,potency estimated from few doses,[17]; CATDS: 0.125372096454309,0.727 µM
same,potency estimated from few doses,[21]; CATDS: 0.486387422395817,0.016 µM
same,potency estimated from few doses,[26],1.2 µM
CN1CCN(CCCNc2nccc(-c3c(-c4ccc(F)cc4)nn4cc(C(F)(F)F)ccc34)n2)CC1 [GW621581X],potency estimated from few doses,[1]; CATDS: 0.17734677143715399,0.667 µM
same,potency estimated from few doses,[27],2.19 µM
same,potency estimated from few doses,[22]; CATDS: 0.11827296398223,1.33 µM
same,potency estimated from few doses,[28],2.25 µM
same,potency estimated from few doses,[29],1.97 µM
same,potency estimated from few doses,[10]; CATDS: 0.13638952707170801,1.02 µM
same,potency estimated from few doses,[11]; CATDS: 0.13321456142161001,1.07 µM
same,potency estimated from few doses,[30],2.2 µM
same,potency estimated from few doses,[31],1.91 µM

# — paper PMC11062922 (Nature Chemical Biology, 2023)
